Inconclusive results are not listed. Calls of active or inactive are those of the source. The calls were made as follows: active = hit-call score of the fitted dose curve at least 0.9, where 1 is the maximum; inconclusive = response in the unintended direction; inactive = score below 0.9.

The nature of assay [1]: TOX21_p53_BLA_p2_viability: Viability Assessment in the Tox21 HCT-116 p53 Agonism Beta-lactamase Assay, Phase 2 (AID 2283591).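 Also: compound exposure lasted 16 h at 37 °C; actives lower the ATP signal meaning cytotoxicity.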 A digest of the protocol: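 HCT116 p53-bla cells, 4000/well, dosed after 5 h plating (217-fold dilution of DMSO stocks) and incubated 16 h at 37C. Viability taken as cellular ATP by CellTiter-Glo luminescence after 30 min RT; signal loss marks cytotoxicity.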

The nature of assay [2]: TOX21_p53_BLA_p4_viability: Viability Assessment in the Tox21 HCT-116 p53 Agonism Beta-lactamase Assay, Phase 4 (AID 2283597).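 Also: hits lower the luminescence signal meaning cytotoxicity.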 A digest of the protocol: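 Cells plated, 5 h pre-incubation; DMSO compounds pinned (217-fold dilution); 16 h, 37C/5% CO2; CCF4-AM 2 h RT; CellTiter-Glo 30 min RT; luminescence read.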
In assay [3] the target is Cellular tumor antigen p53 (Homo sapiens) (UniProt P04637). The assay can be described thus: TOX21_p53_BLA_p4_ratio: Tox21 HCT-116 p53 Agonism Beta-lactamase Assay, Ratio, Phase 4 (AID 2283601). A digest of the protocol: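 HCT-116 p53 beta-lactamase reporter cells (4000/well) preincubated 5 h, then compound (217-fold dilution of DMSO stock) for 16 h at 37C. CCF4-AM substrate added 2 h at room temperature; 460/530 nm emission ratio fitted upward versus DMSO.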

Assay [4] has the same target. The assay can be described thus: TOX21_p53_BLA_p5_ratio: Tox21 HCT-116 p53 Agonism Beta-lactamase Assay, Ratio, Phase 5 (AID 2283599). The method, boiled down: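 HCT-116 p53-bla cells (4000/well) plated 5 h, dosed with compound (217-fold DMSO dilution) for 16 h at 37 C; CCF4-AM substrate 2 h at room temperature. Activity is the 460/530 nm emission ratio (405 nm excitation), fitted in gain-of-signal direction versus DMSO.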

Assay [5] can be described thus: TOX21_p53_BLA_p5_viability: Viability Assessment in the Tox21 HCT-116 p53 Agonism Beta-lactamase Assay, Phase 5 (AID 2283600). A digest of the protocol:
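4000 cells/well; 5 h pre-incubation; DMSO compounds pin-transferred, 217-fold dilution; 16 h, 37C/5% CO2; CCF4-AM 2 h RT; CellTiter-Glo 30 min RT; luminescence.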

Assay [6] has as its target Cellular tumor antigen p53 (Homo sapiens) (UniProt P04637). Nature of the assay: TOX21_p53_BLA_p2_ratio: Tox21 HCT-116 p53 Agonism Beta-lactamase Assay, Ratio, Phase 2 (AID 2283592). The method, boiled down: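 HCT116 p53-bla; 4000 cells/well; 5 h pre-incubation; cpd in DMSO, 217-fold dilution; 16 h 37C/5% CO2; CCF4-AM 2 h RT; Ex 405, Em 460/530 ratio; DMSO = baseline; positive fitting direction.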

The nature of assay [7]: TOX21_p53_BLA_p3_viability: Viability Assessment in the Tox21 HCT-116 p53 Agonism Beta-lactamase Assay, Phase 3 (AID 2283593).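 Also: cells exposed to compound for 16 h before reading.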 The method, boiled down:
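HCT116 cells, 4000/well, dosed 5 h after plating by pin transfer (217-fold dilution from DMSO stock) and incubated 16 h at 37C, 5% CO2. Viability read as ATP luminescence with CellTiter-Glo after 30 min at room temperature.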

For assay [8], the target named is Cellular tumor antigen p53 (Homo sapiens) (UniProt P04637). The assay can be described thus: TOX21_p53_BLA_p3_ratio: Tox21 HCT-116 p53 Agonism Beta-lactamase Assay, Ratio, Phase 3 (AID 2283596). The method, boiled down:
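HCT116 p53-bla cells (4000/well) given compound in DMSO (217-fold dilution) after 5 h, incubated 16 h at 37C. CCF4-AM substrate 2 h at room temperature; 460/530 nm emission ratio, gain fitted against DMSO.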

Sequence of Cellular tumor antigen p53 (Homo sapiens) (P04637 whole entry, looked up): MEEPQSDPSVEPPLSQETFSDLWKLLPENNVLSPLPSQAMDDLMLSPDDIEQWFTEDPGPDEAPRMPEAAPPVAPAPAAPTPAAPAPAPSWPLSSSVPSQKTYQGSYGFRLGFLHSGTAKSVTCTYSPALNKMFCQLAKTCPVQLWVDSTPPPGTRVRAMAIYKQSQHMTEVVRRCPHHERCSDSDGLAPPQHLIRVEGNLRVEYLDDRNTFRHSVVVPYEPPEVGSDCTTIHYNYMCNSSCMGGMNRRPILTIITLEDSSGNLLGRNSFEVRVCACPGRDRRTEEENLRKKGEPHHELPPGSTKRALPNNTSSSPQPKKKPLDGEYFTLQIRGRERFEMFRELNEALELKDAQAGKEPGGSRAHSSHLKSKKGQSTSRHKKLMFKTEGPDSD

`Cc1onc(-c2ccccc2)c1C(=O)N[C@@H]1C(=O)N2[C@@H]1SC(C)(C)[C@@H]2C(=O)O`: the outcome in assay [1], in assay [2] and in assay [3] was inactive.

With `CC1(C)[C@@H](OC(=O)CCC(=O)O)CC[C@]2(C)[C@H]3C(=O)C=C4[C@@H]5C[C@@](C)(C(=O)O)CC[C@]5(C)CC[C@@]4(C)[C@]3(C)CC[C@@H]12`, the compound was called inactive in assay [1], in assay [4] and in assay [5].

Regarding `C[C@]12CCC(=O)C=C1CC[C@@H]1[C@@H]2[C@@H](O)C[C@@]2(C)[C@H]1CC[C@]2(O)C(=O)COC(=O)CCC(=O)O`, the outcome in assay [1], in assay [2], in assay [5] and in assay [3] was inactive.

For `O=C(O)c1ccc(CO)o1`, the compound was called inactive in assay [1], in assay [2], in assay [5] and in assay [3].

For the compound `CN1C(C)(C)CCCC1(C)C`, the result in assay [1], in assay [4] and in assay [5] was inactive.

`CC(C)CN(C[C@@H](O)[C@H](Cc1ccccc1)NC(=O)O[C@@H]1CCOC1)S(=O)(=O)c1ccc(N)cc1`: the compound was called inactive in assay [1] and in assay [5].

With `CC(=O)N(CC(O)CO)c1c(I)c(C(=O)NCC(O)CO)c(I)c(C(=O)NCC(O)CO)c1I` (configuration not stated), the outcome in assay [6], in assay [7], in assay [8] and in assay [2] was inactive.

Turning to `O=C(O)c1ccc(Cl)cc1Cl`, the compound was called inactive in assay [1], in assay [4] and in assay [3].

For `CCOC(=O)O[C@]1(C(=O)COC(=O)CC)CC[C@H]2[C@@H]3CCC4=CC(=O)C=C[C@]4(C)[C@H]3[C@@H](O)C[C@@]21C`, the call in assay [1], in assay [4], in assay [5] and in assay [3] was inactive.

`C=CC(=O)OCC[N+](C)(C)C`: the result in assay [6] was inactive.

For `OC[C@H]1O[C@@H](O[C@@H]2[C@@H](CO)O[C@](O)(CO)[C@H]2O)[C@H](O)[C@@H](O)[C@H]1O`, the compound was called inactive in assay [1], in assay [4], in assay [5] and in assay [3].

Regarding `CCCCC(=O)N(C)C`, the outcome in assay [1], in assay [4] and in assay [3] was inactive.

Consider `OC(CN1CCCCC1)c1cc(-c2ccccc2)on1` (configuration not stated), for which the result in assay [1] and in assay [3] was inactive.

Take `C[C@H](N)[C@H](O)c1cccc(O)c1`: the outcome in assay [6] and in assay [7] was inactive.

On to `CC(=O)O[C@H]1C[C@@H]2CC[C@@H]3[C@H](CC[C@@]4(C)[C@H]3C[C@H](N3CC[N+](C)(C)CC3)[C@@H]4OC(C)=O)[C@@]2(C)C[C@@H]1N1CC[N+](C)(C)CC1`, for which the outcome in assay [1], in assay [4], in assay [5] and in assay [3] was inactive.

With `Nc1ccc(S(=O)(=O)O)cc1`, the result in assay [6], in assay [7] and in assay [8] was inactive.

For `CCCC(=O)Nc1c(I)cc(I)c(CC(CC)C(=O)O)c1I` (configuration not stated), the result in assay [6] was inactive.

Turning to `O=[N+]([O-])c1ccc(F)c(Cl)c1`, the outcome in assay [6] and in assay [7] was inactive.

For `Nc1cc(C(=O)O)ccc1Cl`, the result in assay [6] and in assay [7] was inactive.

As usually defined, the AC50 is the midpoint of the concentration-response curve, whichever way the signal moves. On to `CSSc1ccoc1C`, for which the outcome in assay [6] and in assay [7] was inactive. Besides, in assay [8], the half-maximal activity concentration (AC50) is 40.4 µM (active).
